Screens deposited in PubChem by National Center for Advancing Translational Sciences (NCATS).
ALDH1A1 block: qHTS Assay for Inhibitors of Aldehyde Dehydrogenase 1 (ALDH1A1); Purified ALDH1A1, NADH fluorescence, propionaldehyde substrate; Potency, µM (titrated, usually from 75.3 µM), for inactives: at the highest dose activity, negative = inhibition, hits mostly inhibitors; 220,000 compounds, 7.3% hits; active = well fitted inhibition curve with a large enough effect, not every such curve was filed as active; inconclusive = small, poorly fitted or top-dose-only effect, or another doubt; inactive = no such curve, though single readings can be large or run the other way;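 note: plate controls were no enzyme wells and a reference inhibitor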
Target sequence (P00352 whole entry, looked up): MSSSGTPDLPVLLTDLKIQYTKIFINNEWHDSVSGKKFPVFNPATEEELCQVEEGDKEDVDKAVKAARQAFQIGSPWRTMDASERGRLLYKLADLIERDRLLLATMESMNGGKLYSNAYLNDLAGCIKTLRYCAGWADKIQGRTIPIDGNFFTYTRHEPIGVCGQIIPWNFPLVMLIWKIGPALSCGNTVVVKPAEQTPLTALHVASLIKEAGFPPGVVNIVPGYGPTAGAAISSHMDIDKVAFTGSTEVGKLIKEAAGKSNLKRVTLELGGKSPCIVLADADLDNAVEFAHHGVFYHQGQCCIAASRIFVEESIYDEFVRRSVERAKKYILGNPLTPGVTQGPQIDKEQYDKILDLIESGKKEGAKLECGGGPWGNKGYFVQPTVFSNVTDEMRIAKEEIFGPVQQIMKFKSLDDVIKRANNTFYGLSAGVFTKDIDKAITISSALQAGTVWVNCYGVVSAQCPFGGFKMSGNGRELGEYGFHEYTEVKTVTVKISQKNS
HTT aggregate: qHTS Multiplex Assay to Identify Dual Action Probes in a Cell Model of Huntington: Aggregate Formation (GFP) | PC12 HttQ103-GFP aggregates, Acumen cytometry, 40 h | Potency, µM (highest dose often 46.1 µM), for inactives: top-dose activity change, negative = inhibition, actives largely listed as inhibitors | AID 1688, 2009 | 220,000 compounds, 1.1% hits; note: % is set by controls: 0 for no effect and ±100 for the full control effect; nearly all actives have a fitted effect of over 60% in size
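Compounds (qHTS titration) were added to PC12 cells expressing an ecdysone-driven HTT exon 1 Q103–GFP fusion after induction with 100 nM tebufenozide. Aggregate formation was measured as GFP objects in cell lysates.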
HPGD inh: qHTS Assay for Inhibitors of HPGD (15-Hydroxyprostaglandin Dehydrogenase) | 15-hydroxyprostaglandin dehydrogenase [NAD(+)] (Homo sapiens), P15428 | 150,000 compounds, 4.3% hits | purified HPGD, NADH fluorescence kinetic, PGE2 substrate | AID 894, 2007 | Potency, µM, for the others: at the top dose activity change, negative = inhibition, hits mostly inhibitors; active = well fitted inhibition curve with a large enough effect, not every such curve was filed as active; inconclusive = small, poorly fitted or top-dose-only effect, or another doubt; inactive = no such curve, though single readings can be large or run the other way; note: % is set by controls: 0 for no effect and ±100 for the full control effect
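NADH formation kinetics: reaction with 30 uM PGE2 and 1 mM NAD+ (final), 20 nM enzyme, Tris-HCl pH 8 with Tween 20, after 15 min compound preincubation at room temperature. Fluorescence change, last versus first of five reads.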
KinaseGlo FLuc: Counterscreen for Luciferase (Kinase-Glo TM) Inhibition | Luciferin 4-monooxygenase (Photuris pensylvanica), Q27757 | Kinase-Glo luciferase, ATP luminescence, 8 min | Potency, µM (doses to about 38.3 µM), without a hit: at the top dose activity change, negative = inhibition, hits mostly inhibitors | 200,000 compounds, 0.28% hits | AID 1379, 2008; note: % is set by controls: 0 for no effect and ±100 for the full control effect; nearly all actives have a fitted effect of over 60% in size
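Recombinant Kinase-Glo luciferase, 10 uM ATP (linear range), luciferin; imidazole pH 7.2 / KCl / MgCl2 / Tween / BSA buffer; 8 min RT; luminescence.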
HTT ATP protect: qHTS Multiplex Assay to Identify Dual Action Probes in a Cell Model of Huntington: Cytoprotection (ATP); PC12 HTT-Q103 induced, cytoprotection, ATP luminescence, 40 h; Potency, µM (top dose mostly 56.4 µM), without a hit: cytoprotection (ATP increase), hits mostly activators; 230,000 compounds, 0.14% hits; AID 1471, 2008; note: % of control where 0% means no effect; nearly all actives have a fitted effect of over 45% in size
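Rat PC12, Q103 Htt exon1-GFP fusion, ecdysone promoter; tebufenozide inducer 100 nM final; compound titration; qHTS, 1500 cells/well; ATPlite luminescent read.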
Lamin A splicing: qHTS Assay for Modulators of Lamin A Splicing; HeLa LMNA splicing GFP/RFP minigene ratio, 48 h; Potency, µM (top dose mostly 46.1 µM), without a hit: at the highest dose ratio change, negative = inhibition, most hits filed as inhibitors; 200,000 compounds, 0.01% hits; active = well fitted inhibition curve with a large enough effect in the signal ratio, with a control signal flat, not every such curve was filed as active; inconclusive = small, poorly fitted or top-dose-only effect, or effect the other way, or a change in a side signal; the % refers to the signal ratio; note: % is set by controls: 0 for no effect and ±100 for the full control effect
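Read-out is the ratio of GFP to DsRed2 object intensity, acquired by 488 nm laser-scanning cytometry on HeLa lamin A-EGFP minigene reporter cells. Compound incubation 48 hrs at 37 °C in Opti-MEM with 2% FBS; DMSO 0.5% final.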
Active calls of the source: *; ? = inconclusive; . = no result given; ! = repeats disagree; [ ] = remark or other dose. In the library only some 9% were active in any assay of this set; here they are far more common. Unless noted, calls come from the whole dose curve; as a rule, active = well fitted curve in the direction sought with a large enough effect; inconclusive = small, poorly fitted or top-dose-only effect, or another doubt; inactive = no such curve, though single readings can be large; an effect the other way counts as inactive or inconclusive. Potency is the fitted concentration of half-maximal effect.

SMILES	ALDH1A1 block	HTT aggregate	HPGD inh	KinaseGlo FLuc	HTT ATP protect	Lamin A splicing
O=[N+]([O-])c1ccc(C(=S)N2CCN(c3ccc(F)cc3)CC2)cc1	10µM*	-21.5%	.	2.5%	-37.8%	?
O=C(Nc1cccc(Oc2ccc3c(c2)C(=O)NC3=O)c1)c1cccs1	2.4%	?	14.1µM*	-1.3%	-15.8%[10 µM]	3.7%
O=S(=O)(c1ccccc1)N1CCN(C(=S)Nc2ccc(F)cc2)CC1	-3.7%	-11.7%	-8.9%	0.7%	21.2%[10 µM]	?
CC1CCN(c2c(NCC3CCC(C(=O)NCc4ccccc4)CC3)c(=O)c2=O)CC1 (configuration not stated)	8.8%	17.4%	17.8µM*	0.5%	.	-4.6%
c1ccc2c(c1)oc1c(NCC3CCCO3)ncnc12 (configuration not stated)	-2.0%	-31.5%	-28.4%	-2.7%	-10.5%	15.3%
CCOC(=O)C1(CC2CCCCO2)CCN(S(=O)(=O)c2cccc(F)c2)CC1 (configuration not stated)	25.1µM*	-20.0%[9.22 µM]	.	3.8%	-13.5%[10 µM]	0.9%[46 µM]
CC(C)CCN(CCC(C)C)CC(O)Cn1c2ccccc2c(=O)c2ccccc21 (configuration not stated)	?	8.2%[9.22 µM]	.	.	7.6%[10 µM]	.
Cc1c2c(nc3ccccc13)CC(C)(C)CC2=O	14.1µM*	-14.4%	.	9.0%	-40.5%	-9.6%[46 µM]
CCOC(=O)C(=O)C1=C(N2CCOCC2)/C(=C\c2cccc([N+](=O)[O-])c2)CC1	2.24µM*	1.2%	31.6µM*	7.0%	-17.9%[1.9 µM]	-10.9%
CCC(=O)Nc1c(C(=O)Nc2cccc(OC)c2)oc2ccccc12	36.9%	-20.6%	-12.6%	4.6%	-56.5%	1.3%
CCOC(=O)c1ccc(N2C(=O)CC(SCC(N)C(=O)OCC)C2=O)cc1 (configuration not stated)	3.55µM*	?	-7.8%	-0.1%	-86.9%[10 µM]	13.8%
CCOc1ccccc1NC(=S)N(CCN(C)C)C(C)c1ccncc1 (configuration not stated)	-15.4%	-6.0%	.	-1.3%	-5.9%	.
CC(=O)Nc1cccc(-c2csc(NCc3ccco3)n2)c1	12.6µM*	6.3%	-23.9%	-4.2%	-11.9%	-3.8%
CC1COc2ccccc2N1C(=O)c1ccc(Cl)nc1 (configuration not stated)	-5.8%	-12.6%	.	3.6%	-17.1%	.
O=C(NC(=S)Nn1cnnc1)c1ccccc1Cl	10µM*	-23.2%	.	-2.7%	?	.
CSCCC(NC(=O)c1cc(C)oc1C)C(=O)O (configuration not stated)	-3.0%	12.8%	-6.9%	18.5%	1.0%	-3.3%
CS(=O)(=O)c1ccc(Cl)c(NC(=O)CSc2nc3ccccc3c(=O)n2CCCN2CCOCC2)c1	-2.8%	-9.4%	-3.7%	-2.8%	27.9%[10 µM]	-7.5%
CCOc1ccccc1NC(=O)CSc1nnnn1-c1ccc(C(=O)OC)cc1	-4.9%	-5.5%	-20.6%	-6.2%	-1.6%[10 µM]	-2.4%
Cc1ccc(-n2[nH]c(C)c(/C=N/NC(=O)c3ccc([N+](=O)[O-])cc3)c2=O)c(C)c1	5.4%	12.6µM*	.	-1.5%	-134.3%	.
COc1ccc(N=CC2=C(O)c3ccccc3C2=O)c(OC)c1	?	-12.8%	-21.2%	4.47µM*	-113.2%	2.7%
N#Cc1nc(COc2ccccc2)oc1NCCN1CCOCC1	-6.7%	-2.1%[9.22 µM]	-3.3%	0.7%	0.4%	3.2%
O=C(OCn1ncc(Br)c(Br)c1=O)c1ccccc1Cl	0.398µM*	?	?	-3.5%	-80.3%	?
CCCCCCC(=O)N(O)C1CC(=O)N(Cc2ccccc2)C1=O (configuration not stated)	3.55µM*	?	17.8µM*	4.0%	3.3%[10 µM]	?
Cn1cccc1C(=O)C(=O)Nc1cc(Cl)cc(Cl)c1	?	5.8%	?	11.2µM*	-0.4%	-5.0%
NS(=O)(=O)c1cc(Br)c(N=Nc2ccc(O)c3ncccc23)c(Br)c1	13.0%[13.5 µM]	.	-2.9%	-4.8%[7.66 µM]	0.9%[10 µM]	.
